Screens (PubChem BioAssay)
Compounds with a hit are over-represented: about 3.5% of the library has one in this group of screens.
Pf apPOL block: Pf-apPOL DNA polymerase inhibition | hit rate 0.25% among 210,000 | Recombinant Pf-apPOL, molecular beacon fluorescence, 1.5 h | inhibition, % at 10 µM
mHTT-CaM PPI inh: inhibitors of human mutant huntingtin-calmodulin interaction; hit rate 3.6% among 190,000; AlphaScreen His-mHTT/GST-CaM binding, luminescence; inhibition, % at 15 µM; AID 1671202; P42858;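 note: 0% = both proteins with DMSO and 100% = one protein alone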
The depositor's hits bear a star; . = not tested or not shown. Cut-off read from the data, not from the text of the source: active = inhibition above about 50%; inactive = the rest.

SMILES	Pf apPOL block	mHTT-CaM PPI inh
COc1cc(C)c(C)cc1S(=O)(=O)Nc1ccc2c(c1)C(=O)NCCO2	0.8	-0.2
CCC(C(=O)Nc1ccccn1)c1ccccc1 (centres undefined)	1.7	-3.9
COc1cc(OC)cc(C2=Cc3ccccc3C(CC(C)=O)N2c2ccc(C#CCCO)cc2)c1 (centres undefined)	-4.3	-9.3
CCCCC1CCC(C(=O)Nc2c3c(nn2-c2ccc(OC)cc2)CS(=O)(=O)C3)CC1 (centres undefined)	0.6	58.0*
Cc1ccccc1-c1cc(-c2ccccc2O)on1	-8.4	-42.3
CCNC(=O)N1CCCC1c1nc2cc(-c3ccc(N(C)C)cc3)ccc2o1 (centres undefined)	-3.2	84.0*
COc1cc(C)c2c(c1)OC(=Cc1ccc(F)cc1)C2=O	-0.7	-2.4
Cc1sc(NC(=O)c2nc3ccccc3s2)c(C#N)c1C	7.1	-0.8
O=C(C1=C(O)C(=O)N(Cc2cccnc2)C1c1cccc(Br)c1)c1ccco1 (centres undefined)	-8.3	13.6
O=C(NC1CCCCC1)N1CCC(CCNS(=O)(=O)c2ccc(F)cc2)CC1	-1.5	2.9
COc1cccc(CN2CCc3c(cc(C(=O)Nc4ccc(F)cc4C)n3C)C2)c1	-5.6	64.8*
CCOc1ccc(Nc2cc(N3CCOCC3)c3noc4c3c2C(=O)c2ccccc2-4)cc1	-5.6	41.0
CCN(C(=O)c1ccccc1Br)c1ccccc1	1.3	-10.3
CC(=O)Oc1ccc2c(=O)c(Oc3ccccc3)coc2c1	-6.9	20.3
Cc1nn2c(NCc3ccccn3)c3c(nc2c1-c1ccccc1)CCCC3	1.2	63.4*
Cc1cccc(C(=O)N2CCc3c(c(C(=O)NCc4ccc5c(c4)OCO5)nn3C)C2)c1	-7.9	61.6*
CCc1ccc(OCC(O)CNC(C)C)cc1 (centres undefined)	-7.4	-1.1
N#Cc1c(-c2ccccc2)cc(-c2ccc(F)cc2)nc1F	.	-0.3
COc1ccc(-c2cc(-c3ccccc3)nc(NN)n2)cc1OC	0.1	63.0*
O=C(O)c1cccc2c1NC(c1ccc([N+](=O)[O-])cc1)C1CC=CC21 (centres undefined)	-4.7	66.5*
O=C(c1ccc(F)cc1)N1CCC(n2c(-c3ccco3)nc3cccnc32)C1 (centres undefined)	-2.2	8.9
Cc1cc(C)c2c(N3CCCC3)nc(C(=O)NCC3CC3)nc2n1	-2.0	-9.7
N#CC1=C(N)Oc2n[nH]c(-c3ccccc3)c2C12c1ccccc1-c1ccccc12	-1.6	90.0*
COc1ccc(CCNc2cc(N3CCNCC3)ccc2[N+](=O)[O-])cc1OC	-3.5	36.0
CNC(=O)N1CCCC(c2cccc(C(=O)NCc3ccc(F)cc3)c2)C1 (centres undefined)	0.6	-1.9
SMILES	Pf apPOL block	mHTT-CaM PPI inh
COc1ccc(OC)c(NC(=O)c2c(N)sc3c2CCCCC3)c1	-4.1	64.5*
CCC(C)NC(=O)c1ccc(CN2CCOCC2)cc1 (centres undefined)	1.3	-4.0
CCN(CC)CCNC(=O)COc1ccc(OC)cc1	3.1	-1.4
Cc1cc(C)nc(Nc2nc(C(=O)NCCc3c[nH]c4ccccc34)cs2)n1	-6.0	86.5*
CC(=O)[C@]1(O)Cc2c(O)c3c(c(O)c2[C@@H](O[C@H]2C[C@H](N)[C@H](O)[C@H](C)O2)C1)C(=O)c1ccccc1C3=O	50.2*	.
CN(C)C=Nc1nc2c(s1)CCc1ccccc1-2	-15.8	.
CN(C)Cc1c(O)ccc2c1OC(=Cc1cccc(Cl)c1)C2=O	10.5	10.9
Cc1sc(-c2ccc(Cl)cc2)nc1-c1ccc(-c2ccccc2F)cc1	5.0	.
CC(=O)Nc1cc(C(=O)N2CCN(C3CCCCC3)CC2)c2ccc(C)nc2c1	-49.1	23.9
Cc1cc(C)n(-c2ccc(C(=O)NCc3cccc(Cl)c3)cn2)n1	-11.3	-6.0
O=C(Nc1ccccc1C(F)(F)F)c1ccc(-c2cccc([N+](=O)[O-])c2)o1	-7.9	1.0
O=C(c1ccc([N+](=O)[O-])cc1)N1CCN(Cc2c[nH]c3ccccc23)CC1	-1.8	20.5
N#CC1=C(N)N(c2ccccc2C(F)(F)F)C2=C(C(=O)CCC2)C1c1ccsc1 (centres undefined)	1.1	6.0
O=C(Cc1ccccc1Cl)N1CCC2(C1)C(=O)Nc1ccccc12 (centres undefined)	-5.5	1.2
CCOc1ccc(S(=O)(=O)NCCC2CCN(C(=O)c3ccc(C)cc3)CC2)cc1	-3.3	61.6*
COCCN=C1Nc2ccccc2NC12CCCN(C(=O)c1ccccc1Cl)C2 (centres undefined)	-0.7	13.2
O=C(NCc1ccc(F)cc1Cl)C1CCCN(c2ccc(N3CCOCC3)nn2)C1 (centres undefined)	-8.3	1.5
COC(=O)C=CC(=O)Nc1ccc(O)c(C(=O)O)c1	8.6	-4.2
CC1CN(C(=O)NCc2ccccc2)CC1c1nc(-c2cccnc2)no1 (centres undefined)	4.6	2.3
O=C1CSC(=NN=Cc2cn(-c3ccccc3)nc2-c2ccccc2)N1	-0.8	.
COC(=O)c1cnc2nc(C)ccc2c1Nc1ccc(C)cc1Cl	8.5	46.7
COc1ccc(N2CC(c3nnc(NC(=O)COc4ccc(F)cc4)o3)CC2=O)cc1 (centres undefined)	1.7	18.7
Cc1ccc(C(=O)N2CCN(c3nc(CN4CCCC4)cs3)CC2)cc1C	14.4	68.9*
O=C(Nc1nnc(C2CC(=O)N(c3ccc(Cl)cc3)C2)o1)c1ccc(F)cc1 (centres undefined)	-1.5	15.8
Cc1nc2cc(N3CCCC(C(=O)NCc4cccc(F)c4)C3)cnc2nc1C (centres undefined)	8.2	13.4
SMILES	Pf apPOL block	mHTT-CaM PPI inh
Cc1cc2c(N3CCCC(C(=O)N4CCN(C5CCCCC5)CC4)C3)nccc2s1 (centres undefined)	-4.9	39.6
COc1ccccc1Nc1cc(C(F)(F)F)nc2c(OC)ccc(OC)c12	6.3	69.0*
Cc1ccc(Nc2nc(-c3ccccc3)cs2)cc1Cl	-6.8	54.5*
CS(=NC(=O)Nc1ccc(OC(F)(F)F)cc1)c1ccc(OC(=O)c2ccc(Cl)cc2)cc1 (centres undefined)	0.6	.
N#CC1=C(N)OC2=C(C(=O)CC(c3ccccc3)C2)C1c1ccsc1 (centres undefined)	1.4	5.7
CC1=C(C#N)C(=O)N(CC(C)O)C(=O)/C1=C\c1ccc(-c2cccc(Cl)c2C)o1 (centres undefined)	-8.3	75.0*
Nc1cc(=O)[nH]c(SCCOc2ccc(Cl)cc2)n1	-9.5	100.3*
Cc1cccc(NC(=O)N2c3ccccc3Sc3ccccc32)c1	-10.5	-1.7
O=[N+]([O-])c1cc2c(cc1C=Nc1ccc(O)cc1)OCO2	.	21.7
Cc1[nH]c2ccccc2c1C(=O)CN1CCCC1	0.1	59.4*
CC(=O)Nc1ccc(C(=O)NCC2CCCO2)c(N2CCCCC2)c1 (centres undefined)	-8.5	-0.1
CC(C)CC(C(=O)O)N1C(=O)C(=Cc2ccco2)SC1=S (centres undefined)	16.4	6.2
CC(=O)Nc1cccc(NC(=O)C(Cl)Cl)c1	-2.9	-2.0
COc1ccc(-c2[nH]n(-c3nc4ccccc4s3)c(=O)c2C=NCCN2CCOCC2)cc1	1.7	68.0*
